Bst PK mod – pyruvate kinase (B. stearothermophilus) modulation. purified pyruvate kinase, luminescence ATP production; ribose 5-phosphate activator present at AC10. Potency, µM. 51,000 tested, 1.2% active. AID 361; in the data active = potency below about 11 µM; inconclusive = mostly about 12 µM to 25 µM;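 the screen sought inhibitors and activators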
TSHR agonist – agonists of human thyroid stimulating hormone receptor. AID 926. 73,000 tested, 0.48% active. HEK293-CNG-TSHR cells (CNG channel as cAMP sensor), membrane potential dye, cAMP. P16473. Potency, µM (series often up to 57.1 µM), actives largely listed as activators; active = well fitted activation curve with a large enough effect in the main read-out, with a control signal flat, not every such curve was filed as active; inconclusive = small, poorly fitted or top-dose-only effect, or a change in a side signal; inactive = no such curve, though single readings can be large or run the other way; reference of the percent scale not stated here;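 note: the control signal comes from parental cells without the receptor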
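HEK 293 cells stably expressing TSHR and a cAMP-gated CNG channel; parental CNG-only cells as counterscreen. Cells preloaded 60 min with membrane potential dye plus 100 uM RO 20-1724, then compound 30 min; fluorescence read at 590 nm.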
HEK293 cAMP cs – counter-screen for TSHR agonists: cAMP increase in parental HEK293; 73,000 tested, 2.5% active; Potency, µM (doses to about 57.1 µM), usual class: activators; parental HEK293 CNG cAMP sensor, membrane potential fluorescence; note: nearly all actives have a fitted effect of over 55% in size
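Counterscreen for endogenous-receptor signalling: CNG-channel HEK 293 cells report cAMP rise by membrane depolarization. After 60 min dye equilibration with 100 uM RO 20-1724, compounds incubated 30 min before bottom-read fluorescence at 590 nm.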
FLuc inh – blocks Photinus pyralis firefly luciferase activity; P08659; purified firefly luciferase, luminescence, 8 min; Potency, µM (doses to about 57.1 µM), most hits filed as inhibitors; 72,000 tested, 2.2% active; AID 411; note: nearly all actives have a fitted effect of over 40% in size
Target sequence (P08659 whole entry, looked up): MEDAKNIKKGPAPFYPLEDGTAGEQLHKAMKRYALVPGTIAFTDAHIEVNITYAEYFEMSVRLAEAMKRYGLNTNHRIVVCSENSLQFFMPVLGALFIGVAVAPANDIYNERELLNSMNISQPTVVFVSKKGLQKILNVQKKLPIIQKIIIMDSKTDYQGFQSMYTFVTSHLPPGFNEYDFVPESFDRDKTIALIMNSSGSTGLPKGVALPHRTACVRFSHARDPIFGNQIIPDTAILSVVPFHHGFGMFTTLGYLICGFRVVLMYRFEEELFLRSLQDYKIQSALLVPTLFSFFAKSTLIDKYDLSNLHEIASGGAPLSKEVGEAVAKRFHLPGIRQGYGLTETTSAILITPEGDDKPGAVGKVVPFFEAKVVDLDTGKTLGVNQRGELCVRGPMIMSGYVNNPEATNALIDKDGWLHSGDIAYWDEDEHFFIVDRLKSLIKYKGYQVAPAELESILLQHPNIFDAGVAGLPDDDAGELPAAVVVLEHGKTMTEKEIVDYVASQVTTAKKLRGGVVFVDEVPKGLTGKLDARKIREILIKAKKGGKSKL
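Compounds were tested as concentration series (qHTS) against purified P. pyralis luciferase with luciferin and 10 uM ATP in 50 mM imidazole pH 7.2, 50 mM KCl, 7 mM MgCl2, 0.01% Tween 20, 0.05% BSA. Luminescence was read after 8 min at ambient temperature.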
A number is an active result; i = inactive; ? = inconclusive; nt = no result given; [ ] = another dose, or the depositor's remark. Rows were chosen to be rich in hits. Some 5.2% of all compounds tested hit in one or more screens of this group. Unless noted, calls come from the whole dose curve; as a rule, active = well fitted curve in the direction sought with a large enough effect; inconclusive = small, poorly fitted or top-dose-only effect, or another doubt; inactive = no such curve, though single readings can be large; an effect the other way counts as inactive or inconclusive.

SMILES	Bst PK mod	TSHR agonist	HEK293 cAMP cs	FLuc inh
C=CCOc1cccc(C2/C(=C(/O)c3ccccc3)C(=O)C(=O)N2CCCN2CCOCC2)c1 (stereo unspecified)	i	i	i	i
CCOC(=O)c1[nH]c(C)c(/C(O)=C2\C(=O)C(=O)N(CCCn3ccnc3)C2c2ccncc2)c1C (stereo unspecified)	i	i	i	i
COc1ccc(C(=O)N2CCC[C@@]3(CCN(Cc4ccccc4OC)C3)C2)cc1	nt	?	16µM	i[11.4 µM]
c1ccc2c(c1)CCN(c1nc3cc4c(cc3s1)OCO4)C2	2.8	i	i	4µM
CC1=C(C(=O)NCCCOC(C)C)C2(CCC(C)CC2)OC1=O (stereo unspecified)	nt	i	i	i
COc1ccc(Cc2nc(-c3ccc(Cl)cc3)no2)cc1	i	?	?	i
CCN(Cc1ccccc1)Cc1cc(OC)cc(OC)c1	nt	?	5µM	i
CCCc1cc(=O)n2[nH]c(-c3cc(OC)c(OC)c(OC)c3)nc2n1	i	25µM	i	i
O=C1C(C=Nc2ccccc2O)=C(O)c2ccccc21	7.29	i	i	7.94µM
COc1ccc(O)c(C(=O)CC(=O)c2ccc(F)cc2)c1	nt	i	i	25µM
O=C(CSc1nnnn1-c1cccc2ccccc12)N1CCOCC1	8	i	i	i
CCSc1nnc(NC(=O)c2ccccn2)s1	nt	i	i	?
N#Cc1c(/N=C/c2ccco2)sc2c1CCC2	nt	i	i	2.5µM
COC(=O)c1cc(OC)c(OC)c(OC)c1N	i	i	i	i
O=S(=O)(Cc1ccc(Cl)cc1)N1CCCC1	i	i	i	i
COc1ccccc1C(=O)Nc1ccc(N2CCN(S(C)(=O)=O)CC2)cc1	nt	i	i	i
Fc1ccccc1COc1ccc(/C=N/n2cnnc2)cc1	nt	?	?	i
COc1cccc(OC)c1C(=O)Nc1ccc2c(c1)OCCO2	nt	i	i	i
C=CCn1c(C)cc(C(=O)COc2ncnc3sccc23)c1C	?	i	i	13µM
COc1ccccc1CNc1cc(-c2ccccc2Cl)ncn1	nt	?	15.8µM	i[2.29 µM]
O=C(CSc1nc2scc(-c3ccco3)c2c(=O)n1-c1ccccc1)NCC1CCCO1 (stereo unspecified)	i	32µM	i	i
CC(=NCc1ccco1)c1c(C)[nH]n(-c2nc3ccccc3s2)c1=O	nt	i	i	2µM
CN(C)Cc1ccccc1-c1nc(N2CCOCC2)c2ccccc2n1	nt	?	7.9µM	i[2.29 µM]
Clc1cccc(Cl)c1Cn1cnc(=NCc2ccco2)c2[nH]cnc21	2.2	i	i	i
COc1ccccc1-c1noc(-c2ccncc2)n1	?	i	i	i
SMILES	Bst PK mod	TSHR agonist	HEK293 cAMP cs	FLuc inh
N#Cc1nc(-c2ccc(OCc3ccc(Cl)cc3)cc2)oc1N1CCC(C(N)=O)CC1	0.0775	i	i	i
CC(C)OC(=O)CC1=NC(=O)CS1	i	nt	nt	i
COC(=O)c1ccccc1NC(=O)Cn1c(-c2nonc2N)nc2ccccc21	i	?	15.8µM	i
Fc1ccccc1OCCSc1nnnn1-c1ccccc1	nt	nt	i	16µM
COc1ccccc1C(CCN(Cc1cccs1)C(C)=O)c1ccco1 (stereo unspecified)	i	?	16µM	i
O=C(CCn1c(=O)sc2ccccc21)Nc1nccs1	nt	i	i	20µM
CC(C)(C)NC(=O)c1ccc(NC(=O)C2COc3ccccc3O2)cc1 (stereo unspecified)	i	i	i	i
c1c2c(cc3sc(N4CCOCC4)nc13)OCO2	i	nt	i	16µM
Cc1c(C(=O)O)oc2ccc(S(=O)(=O)N3CCC(C)CC3)cc12	i	i[11.4 µM]	i	i
COc1ccccc1NC(=O)c1cc(Cl)ccc1NC(=O)c1ccco1	i	?	25µM	i
CCc1c(C(=O)Nc2ccc(OC)c(Cl)c2)[nH]c(C)c1C(C)=O	3.1	i	i	i
Cc1cc(C)nc(NC(=O)c2c(-c3c(Cl)cccc3Cl)noc2C)n1	i	i	i	i
NC(=O)c1c(NC(=O)c2cc3ccccc3o2)sc2c1CCC2	nt	i	i	3.2µM
O=C(Nc1ccccc1)c1cccc(N2CCCC2=O)c1	i	?	15.8µM	i
CCC(=O)Nc1cccc(-c2nc3ccccc3o2)c1	nt	i	i	i
C1CCC(c2nn3c(-c4n[nH]c5c4CCC5)nnc3s2)CC1	i	?	32µM	i
CC(C)(C)c1cc(NC(=O)c2cccnc2)no1	i	i	i	i
Cc1ccccc1N1OC2C(=O)N(c3ccc(F)cc3)C(=O)C2C1c1ccccn1 (stereo unspecified)	i	?	20µM	i
c1ccc2c(c1)nc(Nc1ccc3c(c1)OCO3)c1nnnn12	8.6	i	i	?
COc1ccc(CCNC(=O)C2CCN(Cc3nc(-c4cccc(Cl)c4)oc3C)CC2)cc1OC	i	i	i	i
CCc1cccc(OCCCCNCCOC)c1	nt	i	i	i
O=C(Nc1ccccn1)c1ccc2ccccc2n1	9	?	?	3.2µM
O=C(NCc1ccco1)C(c1cccs1)N(Cc1ccccc1)C(=O)Cn1nnc2ccccc21 (stereo unspecified)	i	?	10µM	i
O=C(Nc1nccs1)c1ccc(S(=O)(=O)NCc2cccs2)cc1	i	i	i	i
COC(=O)c1ccc(OC)c(CSc2nnc(COc3cccc(C)c3)o2)c1	i	?	?	i
SMILES	Bst PK mod	TSHR agonist	HEK293 cAMP cs	FLuc inh
C=CCNC(=O)c1ccc(C)cc1Cl	nt	i	i[11.4 µM]	i
CCO/C(C)=N/n1c2nc3ccccc3nc2c2c(=O)n(C3CCCC3)c(C)nc21	i	i	i	i
COc1ccccc1NC(=O)c1ccccc1-c1nc(-c2ccccc2OC)no1	nt	?	25.1µM	15.8µM
O=C(Nc1ccc(Cl)cc1)C1CCCN(S(=O)(=O)c2cnc[nH]2)C1 (stereo unspecified)	nt	i	i	i
CCOC(=O)CCN1C(=O)[C@H]2[C@@H]3[C@H](O)[C@H](O)CC(=O)[C@H]3CC[C@H]2C1=O	nt	i[11.4 µM]	i[11.4 µM]	i[11.4 µM]
COC(=O)c1sccc1NC(=O)c1ccc(Br)o1	nt	?	4µM	i
O=C(O)c1ccc(C(=O)O)c(C(=O)Nc2ccc3c(c2)Cc2ccccc2-3)c1	nt	i[11.4 µM]	i[11.4 µM]	i[11.4 µM]
CCOC(=O)Nc1ccc(S(=O)(=O)Nc2cc(C)on2)cc1	i	i	i	i
O=C(c1ccc(N2CCOCC2)cc1)c1cccs1	?	i	i	10µM
CC(C)Oc1ccc(NC(=O)Oc2ccccc2)cc1	nt	i[11.4 µM]	i[11.4 µM]	13µM
CN=C1N[C@H](c2ccccc2)N(c2ccccc2)S1	nt	i	i	i
COc1ccc(OCC(=O)Nc2cccc(OC)c2)cc1	i	i	i	i
Cc1ccc(-n2ncc(C#N)c2/N=C/N2CCCCCC2)cc1	i	?	32µM	i
O=C(CSc1nc2ccccc2nc1SCC(=O)N1CCOCC1)N1CCOCC1	nt	i	i	i
O=C(NCc1cccc(C(F)(F)F)c1)C1CCCN(c2ncccn2)C1 (stereo unspecified)	i	i	i	i
CCOc1ccc(-c2nnc(-c3ccncc3)o2)cc1	2.1	i	i	i
O=C(Nc1ccc(Nc2ccccc2)cc1)c1ccco1	i	i	i	13µM
CCc1ccccc1NS(=O)(=O)c1ccc(SC)cc1	nt	25.1µM	i	i

Screens deposited in PubChem by National Center for Advancing Translational Sciences (NCATS).
